According to PubChem BioAssay (NCI):
About 79,000 compounds went through this panel and 15% of them were active in at least one assay; those are over-represented in the sample as a whole. Rule as the data show it: active = growth inhibition above about 70%; inactive = the rest.

What was measured:
[1] = NCI Yeast Anticancer Drug Screen. Data for the rad50 strain (AID 155);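 also: 0% = growth of vehicle-only cultures of the same strain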; conditions: S. cerevisiae rad50 strain growth inhibition; at 50.0 µM; hits give high values
How it was run: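 Relative growth inhibition (compound vs vehicle) was measured in yeast with a defined repair-gene alteration.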

[2] = NCI Yeast Anticancer Drug Screen. Data for the mec2-1 strain (AID 157); conditions: S. cerevisiae mec2-1 strain, at 50.0 µM, hits give high values
How it was run: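 Cells of the genetically defined mec2-1 yeast strain are incubated with test compound. Inhibition of growth is calculated against vehicle-treated controls.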

[3] = NCI Yeast Anticancer Drug Screen. Data for the sgs1 mgt1 strain (AID 161);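 also: 0% = growth of cultures given vehicle only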; conditions: S. cerevisiae sgs1 mgt1 strain, at 50.0 µM, hits give high values
How it was run: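 Genetically altered yeast, compound exposure, growth inhibition relative to vehicle.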

[4] = NCI Yeast Anticancer Drug Screen. Data for the cln2 rad14 strain (AID 165);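 also: 0% = growth equal to vehicle treated cultures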; conditions: S. cerevisiae cln2 rad14 strain, at 50.0 µM, hits give high values
How it was run: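 The screen exposed genetically defined yeast (cln2 rad14) to test compounds and scored growth inhibition relative to vehicle-treated controls.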

[5] = NCI Yeast Anticancer Drug Screen. Data for the bub3 strain (AID 167); conditions: S. cerevisiae bub3 mutant strain, at 50.0 µM, hits give high values
How it was run: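 Screening used yeast with an engineered genetic alteration affecting cell cycle control. Compound-exposed cultures were compared with vehicle cultures, and reduced growth was taken as inhibition.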

[6] = NCI Yeast Anticancer Drug Screen. Data for the mlh1 rad18 strain (AID 175); conditions: S. cerevisiae mlh1 rad18 strain growth inhibition; at 50.0 µM; hits give high values
How it was run: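 Compound-treated yeast growth, normalised to vehicle controls. Strain bears defined DNA repair mutations.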

Measured: growth inhibition

CCc1nc(N)nc(N)c1-c1ccc(OC)c([N+](=O)[O-])c1
inactive: [1] 3.25% | [2] -14.7% | [3] -27.2% | [4] 24.9% | [5] -21.4% | [6] 7.9%

O=C(O)c1cc(Br)ccc1[N+](=O)[O-]
inactive: [1] -5.8% | [2] -25.4% | [3] 3.95% | [4] 7.05% | [5] -1.95% | [6] -11%

O=C=Nc1cc(Cl)ccc1Cl
inactive: [1] 38.5% | [2] 21.8% | [3] 17.4% | [4] -24.4% | [5] 7.95% | [6] 28.9%

N#CC1(NC(=O)N(CCCl)N=O)CCCCC1
inactive: [1] 4.8% | [2] 1.25% | [3] -0.6% | [4] 5.65% | [5] 9.95% | [6] -27.9%

CCC(C#N)(c1ccccc1)N(CCc1ccccc1)C(=O)c1ccccc1 (centres undefined)
inactive: [1] -5.8% | [2] -0.5% | [3] -12.9% | [4] -20.9% | [5] -13.2% | [6] -22.1%

O=C(O)C(Oc1ccc(Cl)cc1Cl)C(Oc1ccc(Cl)cc1Cl)C(=O)O (centres undefined)
inactive: [1] -3.95% | [2] -4.1% | [3] -9.95% | [4] -15.5% | [5] 1.75% | [6] 3.75%

CC(=O)OC1CCC2(C)C(CCC3C2CCC2(C)C3CC3OC(CCC(C)CO)C(C)C32)C1 (centres undefined)
inactive: [1] 14.8% | [2] 8.55% | [3] -0.45% | [4] 19.6% | [5] -0.75% | [6] 10.1%

CCCC1OCCO1
inactive: [1] -15.3% | [2] -0.95% | [3] -6.85% | [4] -4.5% | [5] 5.15% | [6] -3.9%

CCN1C(=O)N(CC)C2(CC(=O)c3ccccc3O2)C1=O (centres undefined)
inactive: [1] 15.2% | [2] -3.45% | [3] 20.2% | [4] 7.15% | [5] 20.1% | [6] 19.6%

N#C/C(=C\c1ccc2ccccc2c1)c1ccccc1
inactive: [1] 37.9% | [2] 14.9% | [3] 12.8% | [4] 17% | [5] 25.7% | [6] 52%

CCc1ccc2ccccc2c1N
inactive: [1] 20.6% | [2] 8.05% | [3] 6.1% | [4] -1.65% | [5] -0.3% | [6] 15.1%

COC(=N)CC(=O)C(C)(C)C
inactive: [1] -6.4% | [2] -15.9% | [3] -13.7% | [4] -9.65% | [5] -6.25% | [6] -7.2%

C/C=C\CCCCCCCCCCCCCCCC
inactive: [1] -1.15% | [2] -12.1% | [3] -0.6% | [4] 13.4% | [5] -6.9% | [6] 16.8%

CC1(c2cccc3ccccc23)OC(=O)c2cccc(F)c21 (centres undefined)
inactive: [1] -10.9% | [2] -7.1% | [3] -16.1% | [4] 23.4% | [5] 7.6% | [6] 0.55%

C[C@H]1O[C@@H](C(C)(C)C)OC(=O)[C@@H]1C(OC(=O)c1ccccc1)c1cccc2ccccc12 (some centres undefined)
inactive: [1] -0.1% | [2] 3.15% | [3] 12.1% | [4] 25.3% | [5] -3.45% | [6] 8%

NC(=O)N/N=C/c1ccc2oc3ccccc3c2c1
inactive: [1] 40.2% | [2] 19.1% | [3] 18.4% | [4] 16.5% | [5] 18.4% | [6] 44.5%

CC(=O)Nc1ccc(S(=O)(=O)Nc2cc(Cl)cc(Cl)c2)cc1
inactive: [1] 15.7% | [2] -10.2% | [3] -0.05% | [4] 8.75% | [5] 2.1% | [6] -7.1%

Cn1nnn2c(-c3ccccc3)nnc12
inactive: [1] 15.4% | [2] -2.45% | [3] -5.45% | [4] -10.8% | [5] 0.8% | [6] -5.3%

Cc1csc2nc3[nH]ncc3c(=O)n12
inactive: [1] -21.6% | [2] -59% | [3] -15.1% | [4] -9.85% | [5] -5.65% | [6] -14.9%
